Each structure is given as a SMILES string. Compounds without any hit were thinned out: in the full panel of roughly 83,000, 20% have a hit.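 Results are percent growth after 48 hours of single-concentration exposure. 100 means growth as in untreated cells, lower positive values show inhibition; negative values down to -100 show cell death.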 Values without a mark were called inactive. Active and inactive are the calls of the source. How the source made its calls: active means growth percent below 10; inactive means the rest.

The test system of the assay is SK-MEL-28 melanoma. Description: NCI-60 one-dose screen, 48 h (100 = growth as untreated, 0 = no growth, -100 = all killed). The following applies: 10 µM unless noted.
Turning to `COc1ccc2c(c1)C(=Nc1cc(OC)c(OC)c(OC)c1)C(=O)N2`, the growth was 90.2%.

`COc1cnc2c(c1)C(=O)c1c-2n(CCCn2ccnc2)c(=O)c2cc(F)ccc12`: the growth was -62.5% (active).

Take `C[C@]12CCC(=O)C=C1CCC1C2[C@@H](O)C[C@@]2(C)C1CC[C@]2(O)C(=O)COC(=O)CCC(=O)O` (some centres undefined): the growth is 108%.

With `C[C@@H]1[C@H]2[C@H](C=C3[C@@H]4CC[C@H]5Cc6nc7c(nc6C[C@]5(C)[C@H]4C[C@@H](O)[C@@]32C)C[C@@H]2CC[C@H]3C4=C[C@@H]5O[C@@]6(CC[C@](C)(CO)O6)[C@@H](C)[C@@]5(O)[C@@]4(C)[C@H](O)C[C@@H]3[C@@]2(C)C7)O[C@]12CCC(C)(C)O2`, the growth is 40.8%.

On to `CCOC(=O)/C=C1/SC(=Nc2ccc(C#N)cc2)N(Cc2ccco2)C1=O`, for which the growth was 38.5%.

As to `C[C@H](C(=O)N[C@@H](Cc1ccc(-c2ccccc2)cc1)C(=O)NC1CC(C)(C)NC(C)(C)C1)c1ccc(-c2ccccc2)c(F)c1`, the growth was -77.7% (active).

As to `Nc1ccccc1C#Cc1ccccc1C#Cc1ccc(OCCCCCCOc2ccc(C#Cc3ccccc3C#Cc3ccccc3N)cc2)cc1`, the growth is 109%.

With `CCSc1nc(-c2ccco2)n2nc(-c3ccco3)cc2n1`, the growth is 120%.

Consider `CN(C)c1ccc(-c2nc3ncc(Br)cc3o2)cc1`, for which the growth is 120%.

`CN1CCN(c2nc3scc(-c4ccccc4)c3c(=O)[nH]2)CC1`: the growth is 104%.

With `CC(=O)OC1Oc2cc(C)c(C)cc2-c2oc(=O)c(-c3ccccc3)cc21` (centres undefined), the growth is 49%.

As to `N#CC(C#N)C(C#N)C#N`, the growth was 110%.

`CCOC(=O)c1sc(NC(=O)COc2cccc(/C=C3\CCc4cc(OC)ccc4C3=O)c2)nc1C`: the growth was 103%.

Turning to `COc1cnc2c(c1)C(=O)c1c-2n(CCCN2CCOCC2)c(=O)c2cc(F)ccc12`, the growth was 18.6%.

As to `CCN1CC2=C(Nc3nc(SC)[nH]c(=O)c3C2c2cc(OC)c(OC)c(OC)c2)/C(=C/c2cc(OC)c(OC)c(OC)c2)C1` (centres undefined), the growth was 104%.

As for `CCOC(=O)CCC(=O)O[C@H]1[C@H](O[C@@H]2[C@@H](C)[C@H](O[C@H]3C[C@@](C)(OC)[C@@H](O)[C@H](C)O3)[C@@H](C)C(=O)O[C@H](CC)[C@@](C)(O)[C@H](O)[C@@H](C)C(=O)[C@H](C)C[C@@]2(C)O)O[C@H](C)C[C@@H]1N(C)C`, the growth is 117%.

Take `CNCCCn1c2c(c3ccc(F)cc3c1=O)C(=O)c1cc(OC)cnc1-2`: the growth is 9.85% (active).

Consider `NC(=NCCCCCCN=C(N)/N=C(\N)Nc1ccc(Cl)cc1)/N=C(\N)Nc1ccc(Cl)cc1`, for which the growth is 32.8%.

On to `O=C1CSC(c2ccccc2Cl)N1c1nnc(Cn2nnc3ccccc32)o1` (centres undefined), for which the growth is 92.8%.

With `O=C(O)CCC(=O)OC[C@@H](NC(=O)C(Cl)Cl)[C@H](O)c1ccc([N+](=O)[O-])cc1`, the growth was 106%.

As to `COc1ccc(-c2cc(-c3nnc(SCC(=O)Nc4ccc(C(C)=O)cc4)n3-c3ccccc3)c3ccccc3n2)cc1OC`, the growth was 113%.

As for `C[C@H](C(=O)N[C@@H](Cc1ccc(-c2ccccc2)cc1)C(=O)NC1CC(C)(C)N(C)C(C)(C)C1)c1ccc(-c2ccccc2)c(F)c1`, the growth is -73% (active).

Regarding `O=C(O)C1C(c2ccccc2)c2ccccc2C(O)C1CO` (centres undefined), the growth was 111%.

In the case of `CSc1nc(Nc2ccc(S(=O)(=O)Nc3ccon3)cc2)c(C#N)c(-c2ccc(Cl)cc2)n1`, the growth was 118%.

`Cc1cc(C)c(C(=O)c2cccs2)c(C)c1`: the growth was 114%.

Turning to `COC(=O)C1(NC(=O)CNC(=O)OCc2ccccc2)CCCC1`, the growth was 102%.

As to `Cc1cc(C)nc(NS(=O)(=O)c2ccc(Nc3nc4nc(SCc5ccccc5)nc(-c5ccc(O)cc5)c4c(=O)[nH]3)cc2)n1`, the growth is 86.3%.

For `Nc1ccc(N=Nc2ccccc2)cc1[N+](=O)[O-]`, the growth is 119%.

In the case of `NS(=O)(=O)c1cc2c(cc1Cl)NC=NS2(=O)=O`, the growth was 108%.

For `CCOC(=O)C1=CCC(n2cc(C)c(=O)[nH]c2=O)O1` (centres undefined), the growth was 112%.

As for `C[C@@H]1C[C@@H]([C@@H](CC2CC(=O)NC(=O)C2)OC(=O)CC(=O)c2ccccc2)C(=O)[C@@H](C)C1`, the growth is 13.5%.

`OCc1n(Cc2ccc3ccccc3c2)cc[n+]1Cc1ccc2ccccc2c1`: the growth is 24.9%.

With `COc1cnc2c(c1)C(=O)c1c-2n(CCCNC2=NCCS2)c(=O)c2cc(F)ccc12`, the growth was 79.2%.

For the compound `Cc1onc(-c2ccccc2Cl)c1C(=O)N[C@@H]1C(=O)N2[C@@H]1SC(C)(C)[C@@H]2C(=O)O`, the growth is 117%.

For `C[C@H]1O[C@@H](O[C@H]2[C@@H](O)C[C@H](O[C@H]3[C@@H](O)C[C@H](O[C@H]4CC[C@]5(C)C6C[C@@H](O)[C@]7(C)[C@@H](C8=CC(=O)OC8)CC[C@]7(O)C6CC[C@@H]5C4)O[C@@H]3C)O[C@@H]2C)C[C@H](O)[C@@H]1O` (some centres undefined), the growth was -56.3% (active).

`CC1CN(/N=C/c2ccc([N+](=O)[O-])o2)C(=N)O1` (centres undefined): the growth was 115%.

Regarding `O=C1NCCc2c1noc2-c1ccccc1`, the growth was 111%.

Consider `CC(=O)c1ccccc1NC(=O)C(C)(c1ccccc1)c1ccccc1`, for which the growth was 111%.

Consider `Cc1n(Cc2ccc3ccccc3c2)c2ccccc2[n+]1Cc1ccc2ccccc2c1`, for which the growth is -58% (active).
